# Measurements as given in PubChem BioAssay (NCATS).
# Where “and” joins values, the source holds several entries; their conditions need not be identical. Identical values can stand only once. Records with an inconclusive call do not appear. A number with no mark means an inactive call. Calls of active or inactive are those of the source. Calls follow the shape of the dose curve; as a rule, active = well fitted cell-killing curve with a large enough effect; inconclusive = small, poorly fitted or top-dose-only effect, or effect the other way; inactive = flat fitted curve, though single readings scatter.
# Tested on: OV90
# Assay: Primary qHTS to identify gynecologic anti-cancer compounds using libraries of approved drugs and bioactive compounds (AID 1345084); also: nearly all actives have a fitted effect of over 55% in size
# Conditions: Gynecologic cancer cell panel viability, ATPlite luminescence, 48 h; series mostly up to 57.5 µM; activity change, negative = cytotoxicity: at the top concentration
# In short: (§1)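 Five-point cytotoxicity, 48 h drug exposure at 37 C, 5% CO2, on cells seeded 16 h beforehand. ATP content read by ATPlite luminescence.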
# % is scaled to controls: 0 for no effect and ±100 for the full control effect; potency is read from the fitted curve at half-maximal effect.
Compound,Potency,"activity change, negative = cytotoxicity"
CC(C)c1cc(C(=O)N2Cc3ccc(CN4CCN(C)CC4)cc3C2)c(O)cc1O,0.501 µM (active),–
NC(=O)Nc1cc(-c2cccc(F)c2)sc1C(=O)N[C@H]1CCCNC1,2.82 µM (active),–
Cc1cc(C(=O)N2CCN(c3cccc(Cl)c3)CC2)n(-c2ccccc2)n1,–,-0.66%
O=C(Cc1ccc(-c2ccc(OCCN3CCOCC3)cc2)cn1)NCc1ccccc1,2.82 µM (active),–
O=C(Nc1cn[nH]c1-c1nc2ccc(CN3CCOCC3)cc2[nH]1)NC1CC1,11.2 µM (active),–
Nc1ncnc2c1c(-c1cnc3[nH]ccc3c1)nn2C1CCCC1,5.01 µM (active),–
Cc1ccc(C(=O)Nc2ccc(CN3CCN(C)CC3)c(C(F)(F)F)c2)cc1C#Cc1cnc2cccnn12,15.8 µM (active),–
COc1cc2c(Nc3ccc(NC(=O)c4ccccc4)cc3)ncnc2cc1OCCCN1CCOCC1,25.1 µM (active),–
COc1ccc(C(=O)CC2(O)C(=O)Nc3c(Cl)ccc(Cl)c32)cc1 (stereo not given),–,-3.46%
CC[C@@H]1C(=O)N(C)c2cnc(Nc3ccc(C(=O)NC4CCC(N5CCN(CC6CC6)CC5)CC4)cc3OC)nc2N1C(C)C (stereo not given in full),15.8 µM (active) and 12.6 µM (active),–
Cc1nc(Nc2n[nH]c3c2CN(C(=O)N[C@H](CN(C)C)c2ccccc2)C3(C)C)c2sccc2n1,1.58 µM (active),–
COc1cccc2c(NCc3ccccc3)nc(-n3c(N)nc4ccccc43)nc12,25.1 µM (active),–
COC(=O)Nc1nc2ccc(C(=O)c3ccc(F)cc3)cc2[nH]1,–,-3.78%
CC(C)(O)CCc1ccc(OCc2cc(-c3cccc(OC(F)F)c3)c3ncccc3c2)cc1,–,-7.86%
c1nc2nc(Nc3ccc(N4CCOCC4)cc3)nc(NC3CCCCC3)c2[nH]1,–,-22.2% [at 25.3 µM]
Nc1nc(NCCNc2ncc(-n3ccnc3)c(-c3ccc(Cl)cc3Cl)n2)ccc1[N+](=O)[O-],–,13.7%
NCC(=O)Nc1ccc(-n2nc(C(F)(F)F)cc2-c2ccc3c(ccc4ccccc43)c2)cc1,–,2.33%
CC(C)(O)c1cc2nc(-c3cnc(N)nc3)nc(N3CCOCC3)c2s1,2.82 µM (active),–
O=C(Nc1cc(C(F)(F)F)cc(C(F)(F)F)c1)c1cc(Cl)ccc1O,8.91 µM (active),–
O=C(Nc1nc2cccc(-c3ccc(CN4CCS(=O)(=O)CC4)cc3)n2n1)C1CC1,–,-4%
Cn1cc(-c2ccncc2)c(-c2ccc(OCc3ccc4ccccc4n3)cc2)n1,–,-28.7%

# Tested on: PA-1
# Assay: as above
# Conditions: Gynecologic cancer cell panel viability, ATPlite luminescence, 48 h; series mostly up to 57.5 µM; activity change, negative = cytotoxicity: at the top concentration
# In short: as §1
Compound,Potency,"activity change, negative = cytotoxicity [%]"
CC(C)c1cc(C(=O)N2Cc3ccc(CN4CCN(C)CC4)cc3C2)c(O)cc1O,501 nM (active),–
NC(=O)Nc1cc(-c2cccc(F)c2)sc1C(=O)N[C@H]1CCCNC1,2820 nM (active),–
Cc1cc(C(=O)N2CCN(c3cccc(Cl)c3)CC2)n(-c2ccccc2)n1,5010 nM (active),–
OCCCNc1cc(-c2ccnc(Nc3cccc(Cl)c3)n2)ccn1,100 nM (active),–
O=C(Cc1ccc(-c2ccc(OCCN3CCOCC3)cc2)cn1)NCc1ccccc1,1260 nM (active),–
O=C(Nc1cn[nH]c1-c1nc2ccc(CN3CCOCC3)cc2[nH]1)NC1CC1,8910 nM (active),–
O=C(Nc1ncc(-c2cc(C(F)F)nn2-c2c(Cl)cccc2Cl)s1)C1CC1,1780 nM (active),–
Cc1cc(Nc2cc(CN3CCOCC3)c3nc(C)c(Cc4ccc(Cl)cc4F)n3n2)n[nH]1,–,-24.9
Cc1cc(Nc2nc(N[C@@H](C)c3ccc(F)cc3)c(C#N)cc2F)n[nH]1,7080 nM (active),–
COc1ccc(F)c(F)c1C(=O)c1cnc(NC2CCN(S(C)(=O)=O)CC2)nc1N,2510 nM (active),–
Nc1ncnc2c1c(-c1cnc3[nH]ccc3c1)nn2C1CCCC1,8910 nM (active),–
N#CCNC(=O)c1ccc(-c2ccnc(Nc3ccc(N4CCOCC4)cc3)n2)cc1,14100 nM (active),–
COc1cccc2nc(-c3cccs3)nc(NN3C(=O)C=C(C)C3=O)c12,1580 nM (active),–
Cc1ccc(C(=O)Nc2ccc(CN3CCN(C)CC3)c(C(F)(F)F)c2)cc1C#Cc1cnc2cccnn12,8910 nM (active),–
COc1cc2c(Nc3ccc(NC(=O)c4ccccc4)cc3)ncnc2cc1OCCCN1CCOCC1,–,-23.9
Cc1coc2c1C(=O)C(=O)c1c-2ccc2c1CCCC2(C)C,–,-0.979
CCn1nnc2c(N3CCOCC3)nc(-c3ccc(NC(=O)Nc4ccc(C(=O)N5CCN(C)CC5)cc4)cc3)nc21,398 nM (active),–

Compound,Potency,"activity change, negative = cytotoxicity [%]"
CC[C@@]1(O)C(=O)OCc2c1cc1n(c2=O)Cc2cc3cc(O)ccc3nc2-1,282 nM (active),–
COc1ccc(C(=O)CC2(O)C(=O)Nc3c(Cl)ccc(Cl)c32)cc1 (stereo not given),8910 nM (active),–
CC[C@@H]1C(=O)N(C)c2cnc(Nc3ccc(C(=O)NC4CCC(N5CCN(CC6CC6)CC5)CC4)cc3OC)nc2N1C(C)C (stereo not given in full),251 nM (active),–
COC(=O)Nc1nc2ccc(C(=O)c3ccc(F)cc3)cc2[nH]1,2000 nM (active),–
CCN(CC)CCNC(=O)c1ccc2nc(-c3ccccc3)c(-c3ccc(CN4CCC(n5c(=O)[nH]c6ccccc65)CC4)cc3)nc2c1,–,-7.17
CC(C)c1nn(-c2c(Cl)cccc2Cl)c2nc(Cc3ccc(OCCO)cc3)[nH]c(=O)c12,251 nM (active),–
COc1c(OCCCN2CCOCC2)ccc2c3n(c(=NC(=O)c4cnc(N)nc4)nc12)CCN3,631 nM (active),–
CC(C)(O)CCc1ccc(OCc2cc(-c3cccc(OC(F)F)c3)c3ncccc3c2)cc1,–,-20
Nc1nc(NCCNc2ncc(-n3ccnc3)c(-c3ccc(Cl)cc3Cl)n2)ccc1[N+](=O)[O-],–,25.7
CC(C)c1cnn2c(NCc3ccccc3)cc(N[C@@H](CO)[C@H](O)CO)nc12,1000 nM (active),–
CC(C)(O)c1cc2nc(-c3cnc(N)nc3)nc(N3CCOCC3)c2s1,8910 nM (active),–
CNC(=O)c1cc(Oc2ccc(NC(=O)Nc3cc(C(C)(C)C)nn3-c3ccc4ncccc4c3)c(F)c2)ccn1,20000 nM (active),–
O=C(Nc1cc(C(F)(F)F)cc(C(F)(F)F)c1)c1cc(Cl)ccc1O,1580 nM (active),–
Cn1cc(-c2ccncc2)c(-c2ccc(OCc3ccc4ccccc4n3)cc2)n1,–,-28.5
Cc1cnc(-c2cnc(NCCNc3ccc(C#N)cn3)nc2-c2ccc(Cl)cc2Cl)[nH]1,–,16.1
COc1cc2c(Oc3ccc4[nH]c(C)cc4c3F)ncnc2cc1OCCCN1CCCC1,–,-6.26
NC1(Cc2ccc(Cl)cc2)CCN(c2ncnc3[nH]ccc23)CC1,–,-15.8
